Measurements as given in PubChem BioAssay.

Each compound was assayed against Voltage-gated potassium channel subunit beta-2 (Rattus norvegicus) (UniProt P62483) (assay: KvBeta positive modulators, primary screen, biochemical, NADPH fluorescence (AID 623;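 also: fluorescence intensity change per second fitted from 20 to 320 s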)). Details: Recombinant KvBeta, NADPH fluorescence decrease slope, 10 min; at 10 µM; stronger effect = lower value.
Chain of Voltage-gated potassium channel subunit beta-2 (Rattus norvegicus) (P62483 whole entry, looked up): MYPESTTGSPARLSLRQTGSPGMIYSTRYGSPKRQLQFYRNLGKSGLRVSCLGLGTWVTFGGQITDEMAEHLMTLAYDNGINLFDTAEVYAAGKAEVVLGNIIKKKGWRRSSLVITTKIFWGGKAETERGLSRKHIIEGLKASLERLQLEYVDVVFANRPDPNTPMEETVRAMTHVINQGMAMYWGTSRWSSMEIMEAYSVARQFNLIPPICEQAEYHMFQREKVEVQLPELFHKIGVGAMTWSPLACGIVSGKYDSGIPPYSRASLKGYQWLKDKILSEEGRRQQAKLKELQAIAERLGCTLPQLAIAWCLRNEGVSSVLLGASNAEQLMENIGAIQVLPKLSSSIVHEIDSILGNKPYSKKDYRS

NADPH fluorescence slope, inactive:
CN1CCN(C2=Nc3cc(Cl)ccc3Nc3ccccc32)CC1 -6.9e-05
CCN(CC)CCNC(=O)c1ccc(N)cc1 -0.000102
CCOC(=O)C(OC(=O)c1sc(=S)n(C)c1C)C(C)=O (centres undefined) -3.9e-05
COc1ccc(Cn2ccnc2)cc1Br 1.1e-06
CC1(C)CC(=O)C=C(N=CC2=C(O)CC(C)(C)CC2=O)C1 -4.6e-05
CC1(C)CC(=O)C(C=N)=C(O)C1 -3.8e-05
COc1cc(C(=O)Nc2ccccn2)cc(OC)c1OC -5.6e-05
CN(C)CCCN1c2ccccc2CCc2ccccc21 -3.3e-05
CC1(C)S[C@@H]2[C@H](NC(=O)[C@H](N)c3ccccc3)C(=O)N2[C@H]1C(=O)O 1.8e-05
CCOC(=O)C(Oc1ccc(=O)[nH]n1)C(C)=O (centres undefined) -7.7e-06
Fc1ccc(C(c2ccc(F)cc2)N2CCN(C/C=C/c3ccccc3)CC2)cc1 -6.2e-05
O=P(Cc1nnco1)(c1ccccc1)c1ccccc1 -5.1e-05
COc1ccc(OCC(=O)OCCN(C)C)cc1 -2.2e-05
C=CCNc1nc(C2(C)CC3(CC(C)(C)OC3=O)C(=O)O2)cs1 (centres undefined) -1.4e-05
CCCCCOc1ccc(Cl)cc1CN1CCOCC1 -2.1e-05
COC(=O)C1C(=O)NCC1c1ccccc1 (centres undefined) -4e-05
CC(=O)Oc1oc(-c2ccccc2)nc1/C=N/c1ccccn1 -5.8e-05
CC1(C)CC(=O)C=C(NCCO)C1 -5.8e-05
COc1ccc(-c2coc3cc(O)cc(O)c3c2=O)cc1 -4.1e-06
O=C(NCCO)C1(c2ccccc2)CCCC1 -8.2e-06
Nc1nc2c(ncn2COCCO)c(=O)[nH]1 -8.2e-06
Cc1cc(N/C=C/C(=O)c2cccc3ccccc23)no1 -2.3e-06
Cc1nnc(NS(=O)(=O)c2ccc(N)cc2)s1 -3.2e-05
Cc1nc2sc(C)c(C)c2c(=O)o1 -4.5e-05
CC(=O)O[C@@]12CO[C@@H]1C[C@H](O)[C@@]1(C)C(=O)[C@H](O)C3=C(C)[C@@H](OC(=O)[C@H](O)[C@@H](NC(=O)OC(C)(C)C)c4ccccc4)C[C@](O)([C@@H](OC(=O)c4ccccc4)[C@H]21)C3(C)C -5.5e-05
CC[C@H]1CN2CCc3cc(OC)c(OC)cc3[C@@H]2C[C@@H]1C[C@H]1NCCc2cc(OC)c(OC)cc21 -3.6e-05
CC1=NS(=O)(=O)c2cc(Cl)ccc2N1 -5.9e-05
O=C(NCC1CCCCN1)c1cc(OCC(F)(F)F)ccc1OCC(F)(F)F (centres undefined) -5.3e-05
CC[C@]1(O)C[C@@H]2CN(CCc3c([nH]c4ccccc34)[C@@](C(=O)OC)(c3cc4c(cc3OC)N(C)[C@H]3[C@@](O)(C(=O)OC)[C@H](OC(C)=O)[C@]5(CC)C=CCN6CC[C@]43[C@@H]65)C2)C1 -2.5e-05
O=C(CCN1CCc2ccccc21)c1ccc2c(c1)OCCO2 -2.2e-05
O=C(c1ccc(N2C(=O)C3CC=C(Cl)CC3C2=O)cc1)N1CCCCC1 (centres undefined) -2.5e-05
COc1ccc([C@@H]2Sc3ccccc3N(CCN(C)C)C(=O)[C@@H]2OC(C)=O)cc1 -7.4e-05
COc1ccc[nH]c1=O -4.9e-05
O=C(CCCN1CCC(O)(c2ccc(Cl)cc2)CC1)c1ccc(F)cc1 -4.2e-05
CCn1cc(/C=N/O)c(C)n1 -3.9e-05
C1CNCCNCCCNCCNC1 -6.6e-05
CC(C)(C#N)C(C)(C)c1nn[nH]n1 -2.9e-05
O=C(O)c1ccc(COCC(F)(F)C(F)F)o1 -0.000116

What follows are compounds tested against Alpha-2C adrenergic receptor (Homo sapiens) (UniProt P18825) (assay: modulators of alpha2C/GIRK thallium flux, primary screen, cell-based, HEK293 alpha2C/GIRK1/2 (AID 624;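 active = fluorescence slope after compound addition differing from the mean of all screened samples at 99.7% confidence, in either direction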;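 also: slope of fluorescence ratio to pre-addition baseline per second over 15 to 24 s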)). Details: thallium flux BTC fluorescence, at 10 µM, actives lie on both sides.
Chain of Alpha-2C adrenergic receptor (Homo sapiens) (P18825 whole entry, looked up): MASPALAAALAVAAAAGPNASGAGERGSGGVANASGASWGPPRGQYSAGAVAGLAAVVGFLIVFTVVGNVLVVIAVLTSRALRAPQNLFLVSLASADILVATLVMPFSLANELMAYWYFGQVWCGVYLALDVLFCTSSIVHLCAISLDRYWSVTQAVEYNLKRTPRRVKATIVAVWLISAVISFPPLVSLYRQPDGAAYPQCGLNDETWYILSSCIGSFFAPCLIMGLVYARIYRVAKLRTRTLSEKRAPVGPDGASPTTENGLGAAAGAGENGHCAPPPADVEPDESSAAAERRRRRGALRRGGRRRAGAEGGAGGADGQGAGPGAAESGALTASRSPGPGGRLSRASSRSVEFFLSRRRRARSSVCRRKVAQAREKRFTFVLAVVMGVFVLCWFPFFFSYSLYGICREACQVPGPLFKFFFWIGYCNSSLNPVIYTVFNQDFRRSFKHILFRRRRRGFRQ

slope, inactive:
CCN(CC)CCNC(=O)c1ccc(N)cc1 0.00563
CN(C)CCCN1c2ccccc2CCc2ccccc21 0.00498
CC1(C)S[C@@H]2[C@H](NC(=O)[C@H](N)c3ccccc3)C(=O)N2[C@H]1C(=O)O 0.0053
Fc1ccc(C(c2ccc(F)cc2)N2CCN(C/C=C/c3ccccc3)CC2)cc1 0.00453
COc1ccc(OCC(=O)OCCN(C)C)cc1 0.00493
NC(N)=Nc1nc(CSCC/C(N)=N/S(N)(=O)=O)cs1 0.00523
COc1ccc(-c2coc3cc(O)cc(O)c3c2=O)cc1 0.00576
Nc1nc2c(ncn2COCCO)c(=O)[nH]1 0.00457
Cc1nnc(NS(=O)(=O)c2ccc(N)cc2)s1 0.00418
CC(=O)O[C@@]12CO[C@@H]1C[C@H](O)[C@@]1(C)C(=O)[C@H](O)C3=C(C)[C@@H](OC(=O)[C@H](O)[C@@H](NC(=O)OC(C)(C)C)c4ccccc4)C[C@](O)([C@@H](OC(=O)c4ccccc4)[C@H]21)C3(C)C 0.00555
CC[C@H]1CN2CCc3cc(OC)c(OC)cc3[C@@H]2C[C@@H]1C[C@H]1NCCc2cc(OC)c(OC)cc21 0.00425
CC1=NS(=O)(=O)c2cc(Cl)ccc2N1 0.00504
O=C(NCC1CCCCN1)c1cc(OCC(F)(F)F)ccc1OCC(F)(F)F (centres undefined) 0.00342
CC[C@]1(O)C[C@@H]2CN(CCc3c([nH]c4ccccc34)[C@@](C(=O)OC)(c3cc4c(cc3OC)N(C)[C@H]3[C@@](O)(C(=O)OC)[C@H](OC(C)=O)[C@]5(CC)C=CCN6CC[C@]43[C@@H]65)C2)C1 0.00463
COc1ccc([C@@H]2Sc3ccccc3N(CCN(C)C)C(=O)[C@@H]2OC(C)=O)cc1 0.00609
O=C(O)c1ccc(COCC(F)(F)C(F)F)o1 0.00477
